# Data taken from PubChem BioAssay (EPA / NIEHS).
# Records with an inconclusive call do not appear. Active and inactive are the calls of the source. How the source made its calls, unless noted: active means hit-call score of the fitted dose curve at least 0.9, where 1 is the maximum; inactive means score below 0.9.
# Assays:
# [1] = molecular target: Hypoxia-inducible factor 1-alpha (Homo sapiens) (UniProt Q16665); assay: ATG_HIF1a_CIS: Attagene CIS-FACTORIAL HepG2 Assay for human Hypoxia Inducible Factor 1 (HIF1A) (AID 2282951); settings: HepG2 Attagene cis-factorial HIF1a reporter transcription; actives raise or lower the signal
# Method in brief: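 Dosed 24 h, transfected HepG2 cells yielded total RNA whose reporter transcripts were RT-PCR-amplified and sized by capillary electrophoresis using fluorescent labelling; DMSO defined baseline, with gain and loss of signal both fitted.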
# [2] = molecular target: Hepatocyte nuclear factor 6 (Homo sapiens) (UniProt Q9UBC0); assay: ATG_HNF6_CIS: Attagene CIS-FACTORIAL HepG2 Assay for human Hepatocyte Nuclear Factor 6 (HNF6) (AID 2282952); settings: HepG2 Attagene cis-factorial HNF6 reporter transcription; actives raise or lower the signal
# Method in brief: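 Twenty-four-hour chemical treatment of reporter-transfected HepG2 cells precedes RNA isolation, DNase-treated reverse transcription and PCR of reporter sequences. Labelled fragments are sized by capillary electrophoresis and fitted bidirectionally versus DMSO.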
# [3] = molecular target: Heat shock factor protein 1 (Homo sapiens) (UniProt Q00613); assay: ATG_HSE_CIS: Attagene CIS-FACTORIAL HepG2 Assay for human Heat Shock Transcription Factor 1 (HSE) (AID 2282953); settings: HepG2 HSE cis-reporter, Attagene RNA transcription; actives raise or lower the signal
# Method in brief: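 Using HepG2 with transfected cis-driven reporter constructs, compound effects on endogenous factor activity are scored as reporter mRNA change at 24 h. Detection: RT-PCR, HpaI digestion, capillary electrophoresis; bidirectional fitting to DMSO.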
# [4] = ATG_MRE_CIS: Attagene CIS-FACTORIAL HepG2 Assay for human Metal Responsive Element (MRE) (AID 2282954); settings: HepG2 MRE cis-reporter transcription, Attagene multiplex; actives raise or lower the signal
# Method in brief: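 RT-PCR/capillary electrophoresis readout of reporter mRNA, 24 h post-dosing, in HepG2 cells transfected with multiplexed cis-regulated reporter constructs. Gain or loss of signal fitted bidirectionally against DMSO baseline.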
# [5] = ATG_PBREM_CIS: Attagene CIS-FACTORIAL HepG2 Assay for human Phenobarbital-responsive Enhancer Module (PBREM) (AID 2282955); settings: HepG2 PBREM cis-reporter, Attagene multiplexed transcription; actives raise or lower the signal
# Method in brief: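 Transfected liver-derived HepG2 cells exposed 24 h; PBREM reporter transcript quantified via RT-PCR and capillary electrophoresis, with activity in either direction referenced to DMSO.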
# [6] = molecular target: Paired box protein Pax-6 (Homo sapiens) (UniProt P26367); assay: ATG_Pax6_CIS: Attagene CIS-FACTORIAL HepG2 Assay for human Paired Box 6 (PAX6) (AID 2282956); settings: HepG2 CIS-FACTORIAL PAX6 reporter transcription, RNA readout; actives raise or lower the signal
# Method in brief: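 Read-out is reporter transcript level, measured by RT-PCR with fluorescent primer extension and capillary electrophoresis after 24 h dosing of transfected HepG2 cells. Activity in either direction fitted relative to DMSO control.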
# [7] = ATG_PXRE_CIS: Attagene CIS-FACTORIAL HepG2 Assay for human Pregnane X Receptor Element (PXRE) (AID 2282957); settings: HepG2 Attagene CIS-FACTORIAL PXRE reporter, mRNA; actives raise or lower the signal
# Method in brief: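 Bidirectional activity, baselined to DMSO, derived from reporter mRNA fluorescence (RT-PCR plus capillary electrophoresis) in HepG2 cells bearing cis-promoter reporter units, 24 h exposure.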
# [8] = ATG_PPRE_CIS: Attagene CIS-FACTORIAL HepG2 Assay for human Peroxisome Proliferator-activated Response Element (PPRE) (AID 2282958); settings: HepG2 PPRE cis-element reporter, Attagene transcription factor profiling; actives raise or lower the signal
# Method in brief: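 Measured endpoint: PPRE-controlled reporter mRNA, detected by RT-PCR and capillary electrophoresis fluorescence, from transiently transfected HepG2 cells 24 h after dosing. Curves fitted in both directions using DMSO baseline.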
# [9] = ATG_RORE_CIS: Attagene CIS-FACTORIAL HepG2 Assay for human RAR-related Orphan Receptor Element (RORE) (AID 2282959); settings: HepG2 Attagene cis-factorial RORE reporter, mRNA; actives raise or lower the signal
# Method in brief: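 Transiently transfected HepG2 reporter cells were treated 24 h. Reporter transcripts were detected by RT-PCR and capillary electrophoresis, with bidirectional fitting against DMSO.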
# [10] = ATG_Sox_CIS: Attagene CIS-FACTORIAL HepG2 Assay for human SRY-box transcription factor (SOX) (AID 2282960); settings: HepG2 Attagene cis-factorial SOX reporter, mRNA; actives raise or lower the signal
# Method in brief: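 Gain- or loss-of-signal endpoint, fitted bidirectionally with DMSO as negative control. Based on reporter mRNA from transfected HepG2 cells harvested 24 h post-treatment and quantified via RT-PCR and capillary electrophoresis.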
# [11] = molecular target: Transcription factor Sp1 (Homo sapiens) (UniProt P08047); assay: ATG_Sp1_CIS: Attagene CIS-FACTORIAL HepG2 Assay for human Specificity Protein 1 (Sp1) (AID 2282961); settings: HepG2 Sp1 cis-reporter transcription, actives raise or lower the signal
# Method in brief: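 Endpoint reflects endogenous Sp1 transcriptional activity, not an exogenous fusion protein: HepG2 cells with transfected cis-regulated reporters, 24 h dosing, RT-PCR/capillary electrophoresis mRNA read-out, DMSO-normalised bidirectional fit.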
# [12] = ATG_SREBP_CIS: Attagene CIS-FACTORIAL HepG2 Assay for human Sterol Regulatory Element Binding (SREBP) (AID 2282962); settings: HepG2 Attagene cis-factorial SREBP reporter, mRNA; actives raise or lower the signal
# Method in brief: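 Endogenous SREBP activity read as cis-element-driven reporter transcript in transiently transfected HepG2, 24 h post-dosing; quantified via RT-PCR plus capillary electrophoresis of fluorescent fragments. Gain or loss of signal fitted relative to DMSO baseline.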
# [13] = ATG_TA_CIS: Attagene CIS-FACTORIAL HepG2 Assay for human TA Basal Promoter (AID 2282964); settings: HepG2 Attagene CIS-factorial TA basal promoter reporter; actives raise or lower the signal
# Method in brief: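 Transient MRTU transfection of HepG2 preceded 24 h compound exposure. Reporter mRNA levels were then read by RT-PCR with capillary electrophoresis, and this background-control endpoint was fitted bidirectionally to DMSO.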
# [14] = ATG_TCF_b_cat_CIS: Attagene CIS-FACTORIAL HepG2 Assay for human T-Cell-Factor with beta-catenin (TCF/b-cat) (AID 2282965); settings: HepG2 TCF/beta-catenin cis-reporter transcription, actives raise or lower the signal
# Method in brief: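 HepG2, transient MRTU transfection, cis-element-driven reporters (endogenous TFs). 24 h compound exposure. Readout: reporter mRNA by RT-PCR + 6-FAM primer extension, HpaI digest, capillary electrophoresis. Gain/loss fit vs DMSO baseline.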
# [15] = ATG_TAL_CIS: Attagene CIS-FACTORIAL HepG2 Assay for human TAL Basal Promoter (AID 2282966); settings: HepG2 Attagene cis-factorial TAL promoter reporter; actives raise or lower the signal;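 further: background control endpoint measuring basal TAL promoter reporter mRNA not a specific factor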
# Method in brief: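 Human hepatoma HepG2 cells, transfected with promoter-regulated reporter units, were treated 24 h. Reporter transcript levels, measured through RT-PCR and capillary electrophoresis, were fitted for gain or loss relative to DMSO.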
# [16] = ATG_TGFb_CIS: Attagene CIS-FACTORIAL HepG2 Assay for human Transforming Growth Factor (TGF) (AID 2282967); settings: HepG2 Attagene CIS TGFb reporter, mRNA transcription; actives raise or lower the signal
# Method in brief: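 After a 24-hour incubation with compound, transfected HepG2 cells were lysed for RNA; reporter cDNA was amplified, fluorescently end-labeled and separated by CE. DMSO served as baseline for bidirectional fits.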
# [17] = molecular target: Signal transducer and activator of transcription 3 (Homo sapiens) (UniProt P40763); assay: ATG_STAT3_CIS: Attagene CIS-FACTORIAL HepG2 Assay for human Signal Transducer and Activator of Transcription 3 (STAT3) (AID 2282963); settings: HepG2, Attagene cis-factorial STAT3 reporter transcription; actives raise or lower the signal
# Method in brief: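 Readout: fluorescent reporter mRNA fragments resolved by capillary electrophoresis. Setup: HepG2 transfected with MRTUs reporting endogenous transcription-factor activity, dosed 24 h. Gain or loss of signal fitted bidirectionally against DMSO control.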
# [18] = ATG_VDRE_CIS: Attagene CIS-FACTORIAL HepG2 Assay for human Vitamin D Receptor Element (VDRE) (AID 2282968); settings: HepG2 VDRE cis-reporter transcription, actives raise or lower the signal
# Method in brief: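 Transient MRTU transfection of HepG2, 24 h compound exposure. Readout: reporter transcripts via RT-PCR and capillary electrophoresis, fluorescence. Bidirectional fit vs DMSO.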
# [19] = molecular target: Estrogen receptor (Homo sapiens) (UniProt P03372); assay: ATG_ERa_TRANS: Attagene TRANS-FACTORIAL HepG2 Assay for human Estrogen Receptor alpha (ERa) (AID 2282970; active means hit-call score of the fitted dose curve at least 0.9, where 1 is the maximum); settings: HepG2 Attagene TRANS ERa GAL4 reporter, mRNA
# Method in brief: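 Signal derives from fluorescence of labelled reporter PCR fragments separated by capillary electrophoresis. HepG2 cells transiently carrying multiple GAL4-UAS reporter units were treated 24 hours, and induction above DMSO baseline was fitted as activity.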
# [20] = molecular target: Nuclear receptor subfamily 1 group I member 3 (Homo sapiens) (UniProt Q14994); assay: ATG_CAR_TRANS: Attagene TRANS-FACTORIAL HepG2 Assay for human Constitutive Androstane Receptor (CAR) (AID 2282969; active means hit-call score of the fitted dose curve at least 0.9, where 1 is the maximum;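 further: activators raise reporter mRNA above DMSO so AC50 marks induction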); settings: HepG2 Attagene TRANS-FACTORIAL CAR reporter
# Method in brief: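 Transiently transfected HepG2, multiplex TRANS reporters (CAR-Gal4 chimera driving GAL4-UAS reporter). 24 h dosing. Readout: reporter transcript by RT-PCR + capillary electrophoresis, fluorescence intensity; positive direction vs DMSO.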
# Transcription factor Sp1 (Homo sapiens), sequence (P08047 whole entry, looked up, the tested form may be a part): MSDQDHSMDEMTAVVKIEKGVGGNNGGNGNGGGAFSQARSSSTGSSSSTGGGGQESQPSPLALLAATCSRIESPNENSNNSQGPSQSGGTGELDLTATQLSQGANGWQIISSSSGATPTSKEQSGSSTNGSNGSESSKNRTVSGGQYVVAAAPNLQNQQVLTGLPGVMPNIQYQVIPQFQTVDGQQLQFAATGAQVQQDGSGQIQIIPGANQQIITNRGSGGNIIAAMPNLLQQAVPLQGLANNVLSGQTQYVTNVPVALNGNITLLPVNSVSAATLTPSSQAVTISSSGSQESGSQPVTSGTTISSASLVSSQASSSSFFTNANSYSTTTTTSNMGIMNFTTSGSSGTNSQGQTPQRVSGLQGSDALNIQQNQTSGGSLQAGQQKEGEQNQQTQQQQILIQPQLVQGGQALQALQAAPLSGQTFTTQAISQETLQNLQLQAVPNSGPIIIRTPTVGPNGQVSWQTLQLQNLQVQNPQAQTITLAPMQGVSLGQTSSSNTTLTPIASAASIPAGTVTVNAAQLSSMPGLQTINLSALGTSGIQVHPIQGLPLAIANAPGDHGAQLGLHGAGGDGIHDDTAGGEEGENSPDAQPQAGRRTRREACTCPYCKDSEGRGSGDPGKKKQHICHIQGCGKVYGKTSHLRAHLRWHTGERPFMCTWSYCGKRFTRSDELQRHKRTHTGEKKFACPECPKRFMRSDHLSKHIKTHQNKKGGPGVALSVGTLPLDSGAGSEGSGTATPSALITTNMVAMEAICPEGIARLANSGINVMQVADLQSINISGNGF
# Heat shock factor protein 1 (Homo sapiens), sequence (Q00613 whole entry, looked up): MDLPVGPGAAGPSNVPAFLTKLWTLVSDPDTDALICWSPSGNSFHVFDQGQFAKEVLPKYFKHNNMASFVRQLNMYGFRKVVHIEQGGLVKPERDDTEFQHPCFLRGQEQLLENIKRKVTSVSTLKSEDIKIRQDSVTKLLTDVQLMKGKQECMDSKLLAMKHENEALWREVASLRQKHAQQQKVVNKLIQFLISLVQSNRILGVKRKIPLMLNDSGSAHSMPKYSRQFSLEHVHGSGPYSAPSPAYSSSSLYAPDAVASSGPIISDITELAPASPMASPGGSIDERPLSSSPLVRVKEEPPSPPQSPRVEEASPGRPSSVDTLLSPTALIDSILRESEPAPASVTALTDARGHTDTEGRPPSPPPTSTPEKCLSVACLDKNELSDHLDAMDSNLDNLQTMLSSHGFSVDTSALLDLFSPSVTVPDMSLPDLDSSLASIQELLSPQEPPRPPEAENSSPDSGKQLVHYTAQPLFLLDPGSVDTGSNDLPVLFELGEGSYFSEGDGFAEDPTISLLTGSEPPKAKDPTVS
# Hepatocyte nuclear factor 6 (Homo sapiens), sequence (Q9UBC0 whole entry, looked up, the tested form may be a part): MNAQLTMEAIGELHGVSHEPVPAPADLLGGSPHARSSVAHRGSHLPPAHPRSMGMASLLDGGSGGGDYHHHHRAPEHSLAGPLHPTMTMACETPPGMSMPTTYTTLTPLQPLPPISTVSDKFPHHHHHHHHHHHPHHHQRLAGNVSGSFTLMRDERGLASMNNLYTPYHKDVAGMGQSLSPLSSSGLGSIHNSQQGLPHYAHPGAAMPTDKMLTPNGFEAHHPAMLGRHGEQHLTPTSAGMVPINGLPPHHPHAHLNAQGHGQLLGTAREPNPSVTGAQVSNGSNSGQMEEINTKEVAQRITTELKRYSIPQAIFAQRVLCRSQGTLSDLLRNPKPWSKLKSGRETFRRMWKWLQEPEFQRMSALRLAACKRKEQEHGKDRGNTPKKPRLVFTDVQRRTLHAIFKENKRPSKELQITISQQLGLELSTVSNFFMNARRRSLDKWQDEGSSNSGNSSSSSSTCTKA
# Paired box protein Pax-6 (Homo sapiens), sequence (P26367 whole entry, looked up): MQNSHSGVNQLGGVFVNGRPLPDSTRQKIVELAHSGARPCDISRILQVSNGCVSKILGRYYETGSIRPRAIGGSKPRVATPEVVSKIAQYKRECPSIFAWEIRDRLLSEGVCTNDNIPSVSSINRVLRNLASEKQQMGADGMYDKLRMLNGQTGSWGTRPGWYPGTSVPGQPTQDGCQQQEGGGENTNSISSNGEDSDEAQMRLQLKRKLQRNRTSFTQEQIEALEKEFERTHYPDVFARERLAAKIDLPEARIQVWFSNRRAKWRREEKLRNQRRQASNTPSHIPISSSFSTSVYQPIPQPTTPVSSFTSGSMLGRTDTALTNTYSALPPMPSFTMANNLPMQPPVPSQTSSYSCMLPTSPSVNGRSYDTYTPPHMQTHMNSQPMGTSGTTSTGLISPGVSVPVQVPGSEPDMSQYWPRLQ
# Hypoxia-inducible factor 1-alpha (Homo sapiens), sequence (Q16665 whole entry, looked up): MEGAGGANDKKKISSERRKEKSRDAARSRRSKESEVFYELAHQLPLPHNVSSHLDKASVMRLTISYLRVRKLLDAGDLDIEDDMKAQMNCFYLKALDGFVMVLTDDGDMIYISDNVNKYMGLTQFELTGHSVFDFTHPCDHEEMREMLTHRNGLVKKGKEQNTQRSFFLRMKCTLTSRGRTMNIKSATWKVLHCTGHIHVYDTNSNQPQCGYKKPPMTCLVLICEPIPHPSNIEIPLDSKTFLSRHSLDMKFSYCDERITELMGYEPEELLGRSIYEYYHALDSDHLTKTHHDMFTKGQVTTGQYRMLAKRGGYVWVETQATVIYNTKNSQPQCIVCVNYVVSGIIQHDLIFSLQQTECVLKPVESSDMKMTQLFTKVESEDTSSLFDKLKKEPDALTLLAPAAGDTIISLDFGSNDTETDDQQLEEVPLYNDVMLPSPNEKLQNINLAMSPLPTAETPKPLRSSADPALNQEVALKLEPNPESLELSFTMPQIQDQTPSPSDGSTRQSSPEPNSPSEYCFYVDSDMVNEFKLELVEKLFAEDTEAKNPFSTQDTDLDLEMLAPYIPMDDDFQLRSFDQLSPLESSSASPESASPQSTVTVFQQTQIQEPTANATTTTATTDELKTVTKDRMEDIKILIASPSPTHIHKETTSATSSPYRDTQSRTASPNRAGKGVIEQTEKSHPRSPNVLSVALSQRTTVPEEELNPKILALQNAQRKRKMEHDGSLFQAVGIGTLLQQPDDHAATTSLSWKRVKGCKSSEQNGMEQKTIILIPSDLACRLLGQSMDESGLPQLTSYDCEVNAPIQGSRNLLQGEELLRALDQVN
# Estrogen receptor (Homo sapiens), sequence (P03372 whole entry, looked up, the tested form may be a part): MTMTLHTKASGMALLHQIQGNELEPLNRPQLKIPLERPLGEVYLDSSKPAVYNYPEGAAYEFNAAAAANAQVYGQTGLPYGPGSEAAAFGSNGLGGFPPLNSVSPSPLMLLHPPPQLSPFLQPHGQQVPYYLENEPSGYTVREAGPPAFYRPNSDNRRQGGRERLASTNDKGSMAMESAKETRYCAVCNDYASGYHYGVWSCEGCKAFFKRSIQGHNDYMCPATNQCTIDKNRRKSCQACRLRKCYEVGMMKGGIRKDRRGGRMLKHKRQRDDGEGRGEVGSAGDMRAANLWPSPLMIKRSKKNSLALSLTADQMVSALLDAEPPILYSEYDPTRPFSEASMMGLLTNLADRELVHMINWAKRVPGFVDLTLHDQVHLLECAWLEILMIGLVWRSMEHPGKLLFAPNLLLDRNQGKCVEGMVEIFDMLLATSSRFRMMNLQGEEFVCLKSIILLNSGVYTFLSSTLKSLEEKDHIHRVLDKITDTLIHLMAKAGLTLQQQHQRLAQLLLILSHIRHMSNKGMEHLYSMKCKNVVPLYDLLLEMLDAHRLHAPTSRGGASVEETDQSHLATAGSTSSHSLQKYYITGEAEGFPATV
# Signal transducer and activator of transcription 3 (Homo sapiens), sequence (P40763 whole entry, looked up, the tested form may be a part): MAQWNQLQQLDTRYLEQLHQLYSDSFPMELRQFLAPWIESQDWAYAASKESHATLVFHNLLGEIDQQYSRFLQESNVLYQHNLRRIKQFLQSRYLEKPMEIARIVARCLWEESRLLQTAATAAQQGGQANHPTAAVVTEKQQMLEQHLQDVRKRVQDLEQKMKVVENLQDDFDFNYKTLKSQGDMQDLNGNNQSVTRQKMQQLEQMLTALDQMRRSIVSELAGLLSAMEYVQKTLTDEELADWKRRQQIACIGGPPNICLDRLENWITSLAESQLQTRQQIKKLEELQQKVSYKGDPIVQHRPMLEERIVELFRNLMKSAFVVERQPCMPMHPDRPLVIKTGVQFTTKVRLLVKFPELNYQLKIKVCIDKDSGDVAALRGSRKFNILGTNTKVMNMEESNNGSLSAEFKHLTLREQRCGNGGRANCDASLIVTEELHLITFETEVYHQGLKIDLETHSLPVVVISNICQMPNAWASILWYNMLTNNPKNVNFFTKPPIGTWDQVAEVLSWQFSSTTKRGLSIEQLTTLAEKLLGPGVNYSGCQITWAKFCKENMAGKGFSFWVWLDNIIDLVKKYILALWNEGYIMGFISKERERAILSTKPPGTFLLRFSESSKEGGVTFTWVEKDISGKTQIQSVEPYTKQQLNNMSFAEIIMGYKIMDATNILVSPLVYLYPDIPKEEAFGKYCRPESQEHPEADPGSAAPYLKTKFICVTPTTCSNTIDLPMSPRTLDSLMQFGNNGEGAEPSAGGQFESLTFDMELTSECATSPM
# Nuclear receptor subfamily 1 group I member 3 (Homo sapiens), sequence (Q14994 whole entry, looked up, the tested form may be a part): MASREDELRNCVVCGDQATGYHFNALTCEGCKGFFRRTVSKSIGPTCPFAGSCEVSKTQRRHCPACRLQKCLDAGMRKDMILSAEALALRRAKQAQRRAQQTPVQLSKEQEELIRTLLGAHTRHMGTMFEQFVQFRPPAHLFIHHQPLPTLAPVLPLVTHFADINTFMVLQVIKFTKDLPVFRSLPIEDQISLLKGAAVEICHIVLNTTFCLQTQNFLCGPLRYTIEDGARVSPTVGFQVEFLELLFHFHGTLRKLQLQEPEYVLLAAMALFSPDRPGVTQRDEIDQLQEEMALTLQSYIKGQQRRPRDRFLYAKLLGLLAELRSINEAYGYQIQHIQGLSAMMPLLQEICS
smiles,measurement,setting,value
Clc1cccc(Cl)c1,outcome,[1],inactive
same,outcome,[2],inactive
same,outcome,[3],inactive
same,outcome,[4],inactive
same,outcome,[5],inactive
same,outcome,[6],inactive
same,outcome,[7],inactive
same,outcome,[8],inactive
same,outcome,[9],inactive
same,outcome,[10],inactive
same,outcome,[11],inactive
same,outcome,[12],inactive
same,outcome,[13],inactive
same,outcome,[14],inactive
same,outcome,[15],inactive
same,outcome,[16],inactive
CCOC(=O)OC1=C(c2cc(C)ccc2C)C(=O)NC12CCC(OC)CC2 (stereo unspecified),outcome,[1],inactive
same,outcome,[2],inactive
same,outcome,[3],inactive
same,outcome,[4],inactive
same,outcome,[5],inactive
same,outcome,[6],inactive
same,outcome,[7],inactive
same,outcome,[8],inactive
same,outcome,[9],inactive
same,outcome,[10],inactive
same,outcome,[11],inactive
same,outcome,[12],inactive
same,outcome,[17],inactive
same,outcome,[13],inactive
same,outcome,[14],inactive
same,outcome,[15],inactive
same,outcome,[16],inactive
same,outcome,[18],inactive
same,outcome,[19],inactive
CCCCOC(=O)COC(=O)c1ccccc1C(=O)OCCCC,outcome,[1],inactive
same,outcome,[2],inactive
same,outcome,[3],inactive
same,outcome,[4],inactive
same,outcome,[5],inactive
same,outcome,[6],inactive
same,AC50,[7],40.9 µM (active)
same,AC50,[8],42.6 µM (active)
same,AC50,[9],53.2 µM (active)
same,outcome,[10],inactive
same,outcome,[11],inactive
same,outcome,[12],inactive
same,outcome,[17],inactive
same,outcome,[13],inactive
same,outcome,[14],inactive
same,outcome,[15],inactive
same,outcome,[16],inactive
same,outcome,[20],inactive
same,outcome,[19],inactive
CCOC(=O)Cc1ccccc1,outcome,[1],inactive
same,outcome,[2],inactive
same,outcome,[3],inactive
same,outcome,[4],inactive
same,outcome,[5],inactive
same,outcome,[6],inactive
same,outcome,[7],inactive
same,outcome,[8],inactive
same,outcome,[9],inactive
same,outcome,[10],inactive
same,outcome,[11],inactive
same,outcome,[12],inactive
same,outcome,[13],inactive
same,outcome,[14],inactive
same,outcome,[15],inactive
same,outcome,[16],inactive
same,outcome,[18],inactive
